# Among all 2,400 compounds or so, about 180 (7.5%) were called active. Shown is part of a subset that was picked to be rich in actives. Unmarked numbers belong to inactive results.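 How the source made its calls: active means readout below zero, meaning a drop past 3 SD under the dofetilide-free negative control mean; inactive means the rest.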
# Biological target: Potassium voltage-gated channel subfamily KQT member 2 (Rattus norvegicus) (UniProt O88943)
# Experiment: KCNQ2 blockade in CHO cells – cell-based, FluxOR thallium flux, counter-screen for hERG block protector project, confirmation (AID 1946)
# Conditions: FluxOR thallium flux fluorescence, at 10 µM, hits give low values, zero marks the 3-SD hit cutoff
# Chain of Potassium voltage-gated channel subfamily KQT member 2 (Rattus norvegicus) (O88943 whole entry, looked up): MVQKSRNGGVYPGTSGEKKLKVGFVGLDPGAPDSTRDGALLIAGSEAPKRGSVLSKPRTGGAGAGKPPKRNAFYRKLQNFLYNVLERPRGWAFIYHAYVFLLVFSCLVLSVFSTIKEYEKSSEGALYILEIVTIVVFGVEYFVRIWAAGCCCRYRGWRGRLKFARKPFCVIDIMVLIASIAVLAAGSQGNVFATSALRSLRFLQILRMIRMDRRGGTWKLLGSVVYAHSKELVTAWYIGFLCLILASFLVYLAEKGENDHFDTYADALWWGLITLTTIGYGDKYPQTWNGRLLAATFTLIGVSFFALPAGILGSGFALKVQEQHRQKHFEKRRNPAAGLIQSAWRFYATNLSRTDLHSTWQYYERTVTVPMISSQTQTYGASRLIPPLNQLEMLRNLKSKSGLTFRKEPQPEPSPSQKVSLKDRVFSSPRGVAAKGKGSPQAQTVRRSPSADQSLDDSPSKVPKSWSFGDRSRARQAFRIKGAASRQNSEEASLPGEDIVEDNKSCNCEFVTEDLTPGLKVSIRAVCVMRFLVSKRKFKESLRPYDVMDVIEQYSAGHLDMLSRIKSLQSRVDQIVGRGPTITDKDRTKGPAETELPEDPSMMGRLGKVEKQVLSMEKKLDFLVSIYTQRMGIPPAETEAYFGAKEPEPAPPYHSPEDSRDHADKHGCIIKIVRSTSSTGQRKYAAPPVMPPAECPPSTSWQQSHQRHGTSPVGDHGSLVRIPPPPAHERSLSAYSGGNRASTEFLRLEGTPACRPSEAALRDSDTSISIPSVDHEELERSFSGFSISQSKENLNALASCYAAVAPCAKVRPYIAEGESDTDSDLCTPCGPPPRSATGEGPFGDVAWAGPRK
row,Structure (SMILES),activity change vs negative control
1,Cc1ccc(/C=C(\NC(=O)c2ccccc2)C(=O)N2CCCCC2)cc1,-1.3% (active)
2,Nn1c(SCC(=O)Nc2ccc(OC(F)F)cc2)nnc1-c1ccco1,-0.2% (active)
3,CC(C)Oc1cccc(C(=O)NC(=S)N2CCN(c3ccc(C(F)(F)F)cc3[N+](=O)[O-])CC2)c1,11.4%
4,Cc1cc(-c2csc3nc[nH]c(=S)c23)cc(C)c1C,55.1%
5,O=C(NC(=S)NNC(=O)[C@H]1C[C@@H]1c1ccccc1)c1cccc(F)c1,-9% (active)
6,Fc1cccc2sc(Nc3nc4c(F)cccc4s3)nc12,30.2%
7,Cn1cc(/C=N/n2cnc3scc(-c4ccc(Cl)cc4)c3c2=O)c2ccccc21,9%
8,O=C(CCC(=O)Nc1ccccc1)NNC(=O)c1ccco1,3.9%
9,C/C(=N\Nc1nc(C)c(C)s1)c1ccc([N+](=O)[O-])cc1,31.5%
10,O=C(NCc1cccs1)C1CCC(CNS(=O)(=O)c2cccs2)CC1 (centres undefined),-0.3% (active)
11,CCC1(c2ccc(Cl)cc2)NC(=S)N(c2ccccc2)N1 (centres undefined),108%
12,Cn1c(=O)c2sccc2n(Cc2cccc(Br)c2)c1=O,10.6%
13,COc1ccccc1C(=O)COC(=O)c1ccc(-n2cnnn2)cc1,-0.2% (active)
14,Cc1nc2ccc(C(=O)O)cc2[nH]1,11.1%
15,COC(=O)c1ccc(NC(=O)COC(=O)C2CC(=O)N(Cc3ccccc3)C2)cc1 (centres undefined),-5.2% (active)
16,COc1ccc(-c2c(C)c3ccc(OCC(C)=O)cc3oc2=O)cc1,4.2%
17,Cc1ccc(/C=N/Nc2ccc(C(=O)O)cc2)o1,5.5%
18,Cc1cc(C)cc(OCc2nnc(SCC(=O)Nc3ccccc3)o2)c1,-2.3% (active)
19,Cc1cc(F)c(F)c(C(=O)N2CCOCC2)c1,7.3%
20,Cc1cccc(NC(=S)NC(=O)c2ccc(Br)o2)c1,69.7%
21,Cc1ccnc(SCCn2c(N3CC(C)OC(C)C3)nc3c2c(=O)n(C)c(=O)n3C)n1 (centres undefined),-2% (active)
22,COc1ccc(C(=O)NCC(=O)OCn2nnc3ccccc3c2=O)cc1OC,5.4%
23,Cn1c(=O)c(Sc2ccccc2)c(O)c2ccccc21,23.4%
24,O=[N+]([O-])c1ccc(-c2ccc(/C=N/n3cnnc3)o2)c(Br)c1,3.2%
25,S=c1[nH]nc(-c2cccs2)n1/N=C/c1c(Cl)cccc1Cl,42.5%

row,Structure (SMILES),activity change vs negative control
1,COc1cc(C2C(C#N)=C(N)Oc3c2ccc2ccccc32)ccc1OCC(=O)Nc1ccc(C)cc1 (centres undefined),-0.6% (active)
2,Cc1ccc(C(=O)c2ccccc2C(=O)O)c(O)c1,6.4%
3,Oc1c(Br)cc(Cl)cc1C=Nc1ccccc1Br,57.7%
4,COc1ccc(/C=C/C(=O)NC(=S)NNC(=O)c2cccs2)cc1,6.5%
5,CCOC(=O)C1CCCN(C(=S)NC(=O)/C=C/c2ccc(F)cc2)C1 (centres undefined),1.2%
6,Cc1csc(NC(=S)NC(=O)c2ccccc2)n1,36.6%
7,Cc1ccc(Nc2cc(C)nn2-c2nc(C)cc(=O)[nH]2)cc1,83.1%
8,Nn1c(SCC(=O)Nc2ccc(F)cc2)nnc1C1CCCCC1,-0.5% (active)
9,CCOc1ccc(/C=C2\CCc3ccccc3C2=O)cc1,10.2%
10,COc1cccc(C=NCCCN=Cc2cccc(OC)c2O)c1O,37.4%
11,CCC1CCCCN1C(=S)NC(=O)c1cccc([N+](=O)[O-])c1 (centres undefined),55.4%
12,C/C(=N\NC(=O)c1cc2ccccc2cc1O)c1cc2ccccc2o1,112%
13,Oc1c(Cl)cc(Cl)cc1C=Nc1ccc(Br)cc1,60.6%
14,CC(C)NC(=O)Nc1n[nH]c(Nc2ccc(Cl)cc2)n1,34.6%
15,CC(C)(C)c1cc(C(=O)NNC(=O)c2ccc(Cl)cc2)no1,53.5%
16,O=C(NC(=S)N(CCc1ccccc1)CCc1ccccc1)c1ccco1,67.4%
17,COc1ccc(C(=O)NNC(=O)C(=O)NC2CCCCC2)cc1,20.2%
18,COc1ccccc1C(=O)NNC(=O)C(=O)Nc1cccc(Cl)c1C,160%
19,O=c1c2ccccc2[nH]c(=S)n1CCC1=CCCCC1,49.3%
20,CC1CCN(S(=O)(=O)c2ccc3nc(N4CCN(c5ccccc5)CC4)ccc3c2)CC1,4.3%
21,COc1ccc(NC(=O)N2CCN(c3ccc([N+](=O)[O-])cc3)CC2)cc1OC,8.2%
22,O=C(CNCC1CCCO1)N1CCCCCC1 (centres undefined),8.2%
23,O=C(NC(=S)N1CCc2ccccc21)c1ccc(Br)o1,41%
24,Cc1[nH]c(-c2ccccn2)nc(=S)c1Cl,107%
25,Cc1ccc2cc(CCNC(=O)C(=O)c3c(C)[nH]c4ccccc34)c(=O)[nH]c2c1,0.8%

row,Structure (SMILES),activity change vs negative control
1,COc1cc(/C=C2/C(=O)NN(c3ccc(Cl)c(Cl)c3)C2=O)cc([N+](=O)[O-])c1O,10.8%
2,COc1ccc(OC)c(S(=O)(=O)Nc2ccc(O)c3ccccc23)c1,1.4%
3,CCc1nc(C)ccc1OCC(=O)N1CCc2c([nH]c3ccccc23)C1c1ccccn1 (centres undefined),-3.7% (active)
4,COc1cccc(C(=O)NNC(=O)C(=O)Nc2ccc(C)c(Cl)c2)c1,98.2%
5,COc1ccccc1NC(=S)NC(=O)c1ccc(-c2ccc(Cl)cc2)o1,16.7%
6,COCCn1c(SCC(=O)Nc2cc(C)cc(C)c2)nc2ccccc2c1=O,12%
7,CC1=NN(c2ccccc2)C(=O)C1C(=O)c1ccc(Cl)cc1 (centres undefined),28.9%
8,Oc1c(N=NC(=S)Nc2ccccc2F)c2ccccc2n1Cc1ccccc1F,10.9%
9,CCn1cc(C(=O)NCCN(C)C)c(=O)c2cc(F)c(N3CCN(C)CC3)cc21,-0.9% (active)
10,Cc1ccccc1NC(=O)CN1C(=O)S/C(=C\c2ccc(-c3cccc(C(=O)O)c3C)o2)C1=O,-1% (active)
11,COc1ccccc1C(=O)NNC(=O)C(=O)NC1CCCCC1,71.2%
12,CSC(=S)N/N=C/c1ccccc1,71%
13,Cc1ccc(C(C#N)c2ccc3c(C(F)(F)F)cc(C(F)(F)F)nc3n2)cc1 (centres undefined),17.2%
14,O=C(Nn1c(O)c(C=C2N=c3ccccc3=N2)sc1=S)c1cccc(Cl)c1,6.4%
15,O=C(/C=C/c1ccccc1)Nc1ccc(S(=O)(=O)N2CCOCC2)cc1,2%
16,C=CCN(CC=C)C(=S)NC(=O)c1ccc([N+](=O)[O-])cc1,72.2%
17,O=C(COc1ccc(Br)cc1Br)NC(=S)N1CCCc2ccccc21,-2.3% (active)
18,O=C1CCN(S(=O)(=O)c2ccc(Cl)cc2)CCN1,-0.2% (active)
19,CC(C)COn1c(=S)[nH]c2ccccc2c1=O,34.7%
20,Cc1c(/C=C2\SC(=O)N(CC(=O)Nc3ccc4c(c3)OCO4)C2=O)c2ccccc2n1C,8%
21,Cc1snnc1C(=O)NC(=S)Nc1ccccc1,53.9%
22,O=C1C(=O)N(CCN2CCOCC2)C(c2cccnc2)/C1=C(/O)c1ccc(Cl)cc1 (centres undefined),6.1%
23,O=C(N/N=C/c1cc([N+](=O)[O-])ccc1O)c1ccc(COc2ccc3c(c2)CCC3)o1,-19.7% (active)
24,CCN1C(=O)/C(=C/c2ccc(C)s2)NC1=S,65.6%
25,CCOC(=O)C1=NN(C(=O)c2ccccc2)C(O)(c2ccc(C)cc2)C1 (centres undefined),32%

row,Structure (SMILES),activity change vs negative control
1,COc1cccc(OC)c1C(=O)NC(=S)N1CCN(c2ccc(C(F)(F)F)cc2[N+](=O)[O-])CC1,-6% (active)
2,CCCCNC(=S)NC(=O)c1ccc([N+](=O)[O-])cc1,46.5%
3,CCOc1cc(N2CCOCC2)c(OCC)cc1NC(=O)Cn1nc(C)c([N+](=O)[O-])c1C,12.9%
4,Cc1cccc(/C=N/NC(=O)c2cc(Br)ccc2O)n1,23.8%
5,CN1CCN(S(=O)(=O)c2cccc(S(=O)(=O)c3ccc(Cl)cc3)c2)CC1,13.6%
6,Cc1ccc(NC(=O)CCc2nc3sc4c(c3c(=O)[nH]2)CCCC4)c(Br)c1,-0.3% (active)
7,COc1ccc([N+](=O)[O-])cc1N(CC(=O)NCc1ccco1)S(C)(=O)=O,9.4%
8,C#CCN1C(=O)S/C(=C\c2ccc(-c3ccc(C(=O)O)cc3C)o2)C1=O,7.6%
9,O=C(NC(=S)Nc1ccccc1Cl)c1ccco1,32.3%
10,O=C(NNc1nc2c(F)cccc2s1)c1cc(=O)c2ccccc2o1,4.5%
11,C=CCn1c(SCC(=O)NCC2CCCO2)nnc1-c1ccccc1 (centres undefined),8.9%
12,CCOC(=O)c1c(NC(=O)CN2CCN(C(=O)c3ccco3)CC2)sc2c1CCCC2,39%
13,CC(/C=C1\SC(=S)N(NS(=O)(=O)c2ccc(C)cc2)C1=O)=C\c1ccccc1,32.4%
14,C=CCNC(=S)Nc1sc2c(c1C(=O)OCC)CC(C)(CC)OC2 (centres undefined),38.9%
15,COc1cc(C2c3c(n[nH]c3C)C(=O)N2c2ccc(C)cc2)ccc1O (centres undefined),-5% (active)
16,CC1CCN(C(=S)NC(=O)c2cccs2)CC1,23.7%
17,CC1Cc2ccccc2N1C(=S)NC(=O)c1cccc(Br)c1 (centres undefined),143%
18,Cc1c(C)c2ccc(OCC(=O)N[C@@H](Cc3ccccc3)C(=O)O)cc2oc1=O,11.8%
19,COc1ccc(C(=O)CC(=O)C(=O)Nc2ccccc2OC)cc1,19.3%
20,COc1ccc(Cn2c(O)cc(=O)[nH]c2=O)cc1,1.4%
21,Oc1ccc(N2CCN(C(c3cccnc3)c3nnnn3Cc3ccccc3)CC2)cc1 (centres undefined),19.3%
22,O=C(c1ccc(Cl)c(S(=O)(=O)N2CCCC2)c1)N1CCN(c2ccccc2F)CC1,14.8%
23,O=C(NC(=S)N(CC1CCC1)CC1CCCO1)c1cccc([N+](=O)[O-])c1 (centres undefined),63.2%
24,Nn1c(SCC(=O)Nc2ccccc2F)nnc1C1CCCCC1,10.9%
